From PubChem BioAssay (NCATS)
Inconclusive results are not listed. Active and inactive are the calls of the source. Unless noted, calls come from the whole dose curve; as a rule, active = well fitted curve in either direction with a large enough effect (not every such curve was filed as active); inconclusive = small, poorly fitted or top-dose-only effect, or another doubt; inactive = flat fitted curve, though single readings scatter.

Tests used:
[1] = molecular target: Lysosomal acid glucosylceramidase (Homo sapiens) (UniProt P04062); assay: Glucocerebrosidase-p2 (AID 348; in the data active = potency below about 10 µM; note: potency is the fitted concentration of half-maximal effect); conditions: purified GBA, blue fluorogenic substrate, 40 min
Sequence of Lysosomal acid glucosylceramidase (Homo sapiens) (P04062 whole entry, looked up): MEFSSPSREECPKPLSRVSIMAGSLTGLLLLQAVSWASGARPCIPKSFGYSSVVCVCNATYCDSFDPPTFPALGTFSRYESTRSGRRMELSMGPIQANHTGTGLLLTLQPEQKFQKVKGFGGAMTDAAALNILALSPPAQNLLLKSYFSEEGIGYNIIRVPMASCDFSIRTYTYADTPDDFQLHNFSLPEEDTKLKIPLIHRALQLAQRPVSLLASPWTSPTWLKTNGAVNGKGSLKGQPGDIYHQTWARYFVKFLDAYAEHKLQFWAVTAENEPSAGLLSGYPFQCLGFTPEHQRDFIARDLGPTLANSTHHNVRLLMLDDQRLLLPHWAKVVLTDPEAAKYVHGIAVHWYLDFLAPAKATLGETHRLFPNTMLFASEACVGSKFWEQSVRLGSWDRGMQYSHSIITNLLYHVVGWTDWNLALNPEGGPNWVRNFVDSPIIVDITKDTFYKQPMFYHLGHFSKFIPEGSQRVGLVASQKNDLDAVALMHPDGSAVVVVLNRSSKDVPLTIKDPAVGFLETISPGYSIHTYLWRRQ
Method in brief: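 Compounds titrated from 0.6 nM upwards against 0.2 nM enzyme in pH 5.9 citric acid/KH2PO4, taurocholate, tween-20; blue fluorogenic substrate 80 uM, 40 min room temperature, stopped and read Ex 365/Em 440 for AC50.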

[2] = AP1 Signaling Pathway (AID 357); conditions: ME-180 AP-1-bla reporter, EGF-induced, beta-lactamase ratio, 5 h; at 7.69 µM (top of the series) unless noted;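 note: ME-180 reporter cells stimulated with EGF at its EC50 level; % is set by controls: 0 for no effect and ±100 for the full control effect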
Method in brief: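 A ratiometric CCF4 readout (405 nm excitation; 460 and 530 nm emission) quantified AP-1-driven beta-lactamase in ME-180 cells after 5 h with compound and EC50 EGF; AC50 values were derived for activators and inhibitors.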

[3] = NFAT Signaling Pathway (AID 444); conditions: Jurkat NFAT-bla M1, carbachol, beta-lactamase ratio, 5 h; at 7.69 µM (top of the series) unless noted;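 note: carbachol stimulus at about its EC50 of 1 µM final; % is set by controls: 0 for no effect and ±100 for the full control effect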
Method in brief: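 Read-out: CCF4 FRET ratio (460 nm/530 nm) after 1 h RT dye loading, used for %activity and AC50 from titration series. Cells: Jurkat NFAT-β-lactamase/M1 line, treated with compound plus 1 uM carbachol for 5 h, 37 °C.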

[4] = Stat Signaling Pathway (AID 446); conditions: ME-180 SIE beta-lactamase reporter, IL-6 stimulated, 5 h; at 7.69 µM (top of the series) unless noted;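 note: ME-180 cervical cancer cells given 40 pM IL-6 alongside compound; SIE-controlled beta-lactamase reporter measured as 460/530 nm FRET emission ratio; % is set by controls: 0 for no effect and ±100 for the full control effect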
Method in brief: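 Reporter line: ME-180 cervical carcinoma, SIE-beta-lactamase. Treatment: compound with 40 pM IL-6, 5 hrs, 37 C, in low-serum OPTI-MEM with 10 mM HEPES pH 7.3. Detection: 460/530 nm fluorescence.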

[5] = molecular target: Glucocorticoid receptor (Homo sapiens) (UniProt P04150); assay: GR-GFP Redistribution (AID 450;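 active = compounds whose dose series gives a full or clear partial fitted curve of increased nuclear translocation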; note: potency is the fitted concentration of half-maximal effect); conditions: U2OS GR-GFP nuclear translocation, laser cytometry, 2 h
Sequence of Glucocorticoid receptor (Homo sapiens) (P04150 whole entry, looked up, the tested form may be a part): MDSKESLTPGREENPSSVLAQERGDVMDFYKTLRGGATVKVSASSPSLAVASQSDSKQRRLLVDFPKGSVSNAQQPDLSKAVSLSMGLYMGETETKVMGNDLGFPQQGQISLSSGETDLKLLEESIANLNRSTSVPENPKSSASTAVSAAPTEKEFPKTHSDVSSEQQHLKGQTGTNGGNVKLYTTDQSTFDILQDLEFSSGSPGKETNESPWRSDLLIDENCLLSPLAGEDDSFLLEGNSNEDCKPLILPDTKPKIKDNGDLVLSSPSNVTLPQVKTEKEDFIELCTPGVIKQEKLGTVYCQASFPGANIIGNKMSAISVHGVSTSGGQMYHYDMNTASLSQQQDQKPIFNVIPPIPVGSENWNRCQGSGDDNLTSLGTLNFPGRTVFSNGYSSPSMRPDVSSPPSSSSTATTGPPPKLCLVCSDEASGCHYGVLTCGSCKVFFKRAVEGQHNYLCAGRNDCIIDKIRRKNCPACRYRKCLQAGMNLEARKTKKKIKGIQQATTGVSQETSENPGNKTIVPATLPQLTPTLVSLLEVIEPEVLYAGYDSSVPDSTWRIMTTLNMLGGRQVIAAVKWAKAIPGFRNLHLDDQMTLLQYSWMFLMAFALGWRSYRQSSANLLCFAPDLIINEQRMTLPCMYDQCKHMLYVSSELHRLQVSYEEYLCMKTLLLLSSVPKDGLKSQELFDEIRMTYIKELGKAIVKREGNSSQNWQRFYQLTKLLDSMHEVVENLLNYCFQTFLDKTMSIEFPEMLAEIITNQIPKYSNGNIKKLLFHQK

[6] = molecular target: Glucocorticoid receptor (Homo sapiens) (UniProt P04150); assay: GR-EFC Redistribution (AID 451; calls by dose curve; note: potency is the fitted concentration of half-maximal effect); conditions: CHO-K1 GR-EFC translocation, beta-gal luminescence, 2 h
Method in brief: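 Translocation of GR-ED fusion to nuclear EA restores b-gal, read by luminescence after 1 h room-temperature detection. Engineered CHO-K1 biosensor cells, 1,000/well, exposed 2 h at 37 C to titrations up to 46 uM final.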

[7] = molecular target: Mitogen-activated protein kinase 10 (Mus musculus) (UniProt Q61831); assay: JNK3 AlphaScreen Assay (AID 530); conditions: JNK3 lysate, c-Jun phosphorylation; series mostly up to 11.4 µM;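 note: kinase came from lysate of stimulated human HepG2 cells; signal reports phosphorylation of biotinylated GST-cJun 1-79 at Ser73 with 10 µM ATP; % is set by controls: 0 for no effect and ±100 for the full control effect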
Method in brief: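 Room-temperature AlphaScreen kinase assay; pre-activated HepG2 lysate as JNK3 source, biotin-GST-cJun(1-79) substrate, 10 uM ATP, compound 15 min preincubation.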

[8] = molecular target: 3',5'-cyclic-AMP phosphodiesterase 4B (Homo sapiens) (UniProt Q07343); assay: qHTS Assay for Inhibitors of PDE-IV (AID 607; active = well fitted activation curve with a large enough effect in the main read-out, with a control signal flat, not every such curve was filed as active; note: % of control where 0% means no effect); conditions: HEK293 ACTOne CNG channel cells, membrane potential fluorescence; series mostly up to 22.9 µM
Sequence of 3',5'-cyclic-AMP phosphodiesterase 4B (Homo sapiens) (Q07343 whole entry, looked up): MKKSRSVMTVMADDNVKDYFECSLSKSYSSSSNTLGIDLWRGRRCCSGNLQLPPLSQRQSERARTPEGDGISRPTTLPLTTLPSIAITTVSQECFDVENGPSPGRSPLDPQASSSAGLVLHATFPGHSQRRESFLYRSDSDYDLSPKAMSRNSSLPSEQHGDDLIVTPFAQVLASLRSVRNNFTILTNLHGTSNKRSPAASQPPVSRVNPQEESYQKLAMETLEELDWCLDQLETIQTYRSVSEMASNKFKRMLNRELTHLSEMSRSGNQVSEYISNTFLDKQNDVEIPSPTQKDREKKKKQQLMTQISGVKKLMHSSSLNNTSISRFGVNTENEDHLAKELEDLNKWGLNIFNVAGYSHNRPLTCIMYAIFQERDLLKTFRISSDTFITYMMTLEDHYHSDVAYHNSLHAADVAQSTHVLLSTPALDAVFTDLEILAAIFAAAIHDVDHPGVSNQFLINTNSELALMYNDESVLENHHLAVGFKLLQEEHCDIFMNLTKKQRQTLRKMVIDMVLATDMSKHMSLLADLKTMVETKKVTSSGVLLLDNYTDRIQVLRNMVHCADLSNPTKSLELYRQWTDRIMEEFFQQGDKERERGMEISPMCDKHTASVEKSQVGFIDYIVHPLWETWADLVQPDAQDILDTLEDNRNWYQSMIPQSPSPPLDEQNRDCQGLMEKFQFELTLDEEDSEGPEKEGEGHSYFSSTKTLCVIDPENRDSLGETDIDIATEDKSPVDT
Method in brief: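 Cell-based read-out of cAMP via a modified cyclic nucleotide-gated channel and membrane potential dye (535/590 nm) in HEK293 cells expressing PDE4 endogenously. Compounds tested up to 22.9 uM final; 100 uM RO 20-1724 reference.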

O=C(O)CCSCc1ccc(I)cc1
inactive: Potency [1] > 11.4 µM | activity change, negative = inhibition [2] 2.76% | activity change, negative = inhibition [3] 1.51% | activity, negative = inhibition [4] 4.16% | Potency [5] > 46 µM | Potency [6] > 9.22 µM | Potency [7] | Potency [8]

CC(=O)Nc1c(C)cc(OCC(=O)O)cc1C
inactive: Potency [1] > 11.4 µM | activity change, negative = inhibition [2] -0.915% | activity change, negative = inhibition [3] 19.3% | activity, negative = inhibition [4] 12.5% | Potency [5] > 46 µM | Potency [6] > 9.22 µM | Potency [7] | Potency [8]

O=C(Nc1c[nH]c(=O)[nH]c1=O)Oc1ccccc1
inactive: Potency [1] > 11.4 µM | activity change, negative = inhibition [2] 1.22% | activity change, negative = inhibition [3] 2.28% | activity, negative = inhibition [4] -1.82% | Potency [5] > 46 µM | Potency [6] > 9.22 µM | Potency [7] | Potency [8]

COc1ccc2c(C)cc(C)nc2n1
inactive: Potency [1] > 11.4 µM | activity change, negative = inhibition [2] 0.0891% | activity change, negative = inhibition [3] 9.21% | activity, negative = inhibition [4] 8.73% | Potency [5] > 46 µM | Potency [6] > 9.22 µM | Potency [7] | Potency [8]

NCCSc1nc(-c2ccccc2)c(-c2ccccc2)o1
inactive: Potency [1] > 11.4 µM | activity change, negative = inhibition [2] 2.27% | activity change, negative = inhibition [3] -4.41% | activity, negative = inhibition [4] -3.16% | Potency [5] > 46 µM | Potency [6] > 9.22 µM | Potency [7] | Potency [8]

CC(CO)(CO)Nc1ncnc2ccccc12
inactive: Potency [1] > 11.4 µM | activity change, negative = inhibition [2] 4.46% | activity change, negative = inhibition [3] 9.62% | activity, negative = inhibition [4] 12.4% | Potency [5] > 46 µM | Potency [6] > 9.22 µM | Potency [7] | Potency [8]

COc1nc(Cl)nc(Cl)c1Cl (tested in a mixture with another compound)
inactive: Potency [1] > 11.4 µM | activity change, negative = inhibition [2] 2.89% | activity change, negative = inhibition [3] 3.88% | activity, negative = inhibition [4] 7.12% | Potency [5] > 46 µM | Potency [6] > 9.22 µM | Potency [7] | Potency [8]

Clc1ccc(CSc2ncnc3c2ncn3[C@@H]2CCCCO2)cc1
inactive: Potency [1] > 11.4 µM | activity change, negative = inhibition [2] -8.23% | activity change, negative = inhibition [3] 12.9% | activity, negative = inhibition [4] -14.7% | Potency [5] > 46 µM | Potency [6] > 9.22 µM | Potency [7] | Potency [8]

Cc1[nH]c(C)c(CN(C)C)c1CN(C)C
inactive: Potency [1] > 11.4 µM | activity change, negative = inhibition [2] -2.51% | activity change, negative = inhibition [3] -26.2% | activity, negative = inhibition [4] 12.9% | Potency [5] > 46 µM | Potency [6] > 9.22 µM | Potency [7] | Potency [8]

NC(N)=NC[C@H](N)C(=O)O
inactive: Potency [1] > 11.4 µM | activity change, negative = inhibition [2] 1.65% | activity change, negative = inhibition [3] 10.9% | activity, negative = inhibition [4] 0.308% | Potency [5] > 46 µM | Potency [6] > 9.22 µM | Potency [7] | Potency [8]

CC(=O)[C@@]1(N=Nc2ccc(S(N)(=O)=O)cc2)CCOC1=O
inactive: Potency [1] > 11.4 µM | activity change, negative = inhibition [2] -8.54% | activity change, negative = inhibition [3] 5.28% | activity, negative = inhibition [4] 6.55% | Potency [5] > 46 µM | Potency [6] > 9.22 µM | Potency [7] | Potency [8]

N=C(N)C(N=Nc1ccccc1)C(=N)N (stereo not drawn)
inactive: Potency [1] > 11.4 µM | activity change, negative = inhibition [2] 1.88% | activity change, negative = inhibition [3] 3.59% | activity, negative = inhibition [4] 1.6% | Potency [5] > 46 µM | Potency [6] > 9.22 µM | Potency [7] | Potency [8]

CNC[C@@H](SC)c1ccc(O)c(O)c1
inactive: Potency [1] > 11.4 µM | activity change, negative = inhibition [2] 1.24% | activity change, negative = inhibition [3] 7.41% | activity, negative = inhibition [4] 21% | Potency [5] > 46 µM | Potency [6] > 9.22 µM | Potency [7] | Potency [8]

c1ccc(B2OC[C@@H]3OB(c4ccccc4)O[C@H]([C@@H]4COB(c5ccccc5)O4)[C@@H]3O2)cc1
inactive: Potency [1] > 11.4 µM | activity change, negative = inhibition [2] -8.96% | activity change, negative = inhibition [3] 19.9% | activity, negative = inhibition [4] -6.35% | Potency [5] > 46 µM | Potency [6] > 9.22 µM | Potency [7] | Potency [8]

O=C(O)c1ccccc1-c1ccccc1C(=O)c1ccccc1
inactive: Potency [1] > 11.4 µM | activity change, negative = inhibition [2] 6.33% | activity change, negative = inhibition [3] 5.49% | activity, negative = inhibition [4] 2.8% | Potency [5] > 46 µM | Potency [6] > 9.22 µM | Potency [7] | Potency [8]

C[N+](C)(C)c1ncnc2c1ncn2[C@@H]1C[C@H](O)[C@@H](CO)O1
inactive: Potency [1] > 11.4 µM | activity change, negative = inhibition [2] 2.41% | activity change, negative = inhibition [3] 9.78% | activity, negative = inhibition [4] 3.06% | Potency [5] > 46 µM | Potency [6] > 9.22 µM | Potency [7] | Potency [8]
